Where “and” joins values, the source holds several entries; their conditions need not be identical. Equal values may be shown once. This is part of a sample that, as a whole, favours compounds with a hit. Of some 83,000 tested, about 20% had one in any assay.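 Results are percent growth after 48 hours of single-concentration exposure. 100 means growth as in untreated cells, lower positive values show inhibition; negative values down to -100 show cell death.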 Calls of active or inactive are those of the source. Rule for the calls: active = growth percent below 10; inactive = the rest.
Tests used:
Assay in all cases: NCI-60 one-dose screen, 48 h (100 = growth as untreated, 0 = no growth, -100 = all killed)
Settings in all cases: 10 µM unless noted
[1] = test system: T-47D breast
[2] = test system: BT-549 breast
[3] = test system: MDA-MB-435 melanoma
[4] = test system: SW-620 colon
[5] = test system: MCF7 breast
[6] = test system: HCT-116 colon
[7] = test system: HCC-2998 colon
[8] = test system: KM12 colon
[9] = test system: MDA-MB-468 breast

Measured: growth

COc1cc(C2CC(c3cc(OC)c(OC)c(OC)c3)=Nc3c(N)nc(N)nc3N2)ccc1Oc1nc(Nc2ccc(F)cc2)nc(N(C)C)n1 (configuration not stated)
active: [9] -22.6%
inactive: [1] 65.8% | [2] 74.7% | [3] 66.4% | [4] 50.7% | [5] 23.4% | [6] 22.9% | [7] 36.8% | [8] 42.9%

O=C(N/N=C/c1ccc(Br)o1)c1[nH]c2ccc(Br)cc2c1-c1ccccc1
inactive: [1] 27.1%
active: [2] -27.8% | [3] -29.1% | [4] 6.96% | [5] 0.0933% | [6] -13.3% | [7] -7.57% | [8] -1.58% | [9] 5.25%

N#CCc1nnc(NC(=O)c2ccc(-n3c(=O)[nH]c4ccccc4c3=O)cc2)s1
inactive: [1] 100% | [2] 109% | [3] 106% | [4] 104% | [5] 90.6% | [6] 103% | [7] 108% | [8] 121% | [9] 121%

Clc1ccccc1Nc1nnc(-c2c[nH]c3ccccc23)o1
inactive: [1] 27.3% | [2] 25.1% | [4] 29% | [5] 14.9% | [8] 15%
active: [3] -44.2% | [6] 8.25% | [7] 6.55% | [9] -22.5%

CN1CCN(C(=O)CCN(C(=O)Oc2cc3c(c4ccccc24)[C@H](CCl)CN3C(=O)c2cc3cc(OCCCN4CCC4)ccc3[nH]2)[C@H]2CCSSC2)CC1
active: [1] -40.9% | [2] -68.3% | [3] -37.1% | [4] -54.2% | [5] -67.4% | [6] -42.7% | [7] -91.2% | [8] -63.3% | [9] -82.9%

COc1ccc2[nH]c(O)c(N=Nc3nc(-c4ccc(Cl)cc4)cs3)c2c1
inactive: [2] 25.9% | [3] 33.2%
active: [1] -21.5% | [4] 2.98% | [5] -19% | [6] -74.9% | [7] 1.1% | [8] 4.66% | [9] -60.8%

CC(=O)Nc1cccc(-n2c(COc3ccc(Br)cc3)nc3ccccc32)c1
inactive: [1] 88.5% and 109% | [2] 109% and 97.2% | [3] 107% and 103% | [4] 97.9% and 103% | [5] 82.3% and 97.2% | [6] 101% and 102% | [7] 129% and 112% | [8] 103% and 101% | [9] 81.7% and 102%

CN(C)c1nc(NCCNS(=O)(=O)c2ccc(C(=O)/C=C/c3ccccc3)cc2)nc(N2CCOCC2)n1
inactive: [1] 73.1% | [2] 94.3% | [3] 83.3% | [7] 89.4% | [9] 52.1%
active: [4] -11.3% | [5] -4.51% | [6] -28.5% | [8] -11.1%

Nc1ccc(-c2ccc3ncnc(N4CCc5cc(F)c(Cl)cc54)c3c2)cn1
inactive: [1] 10.7% | [3] 28% | [4] 55.8% | [7] 38.2% | [8] 35.6%
active: [2] -9.19% | [5] 8.53% | [6] -52.9% | [9] -78%

COc1ccc2[nH]c(O)c(N=Nc3nc(-c4ccccc4)cs3)c2c1
active: [1] 0.04% | [6] 1.24% | [9] -20.7%
inactive: [2] 50.2% | [3] 39.7% | [4] 37.4% | [5] 11.6% | [7] 58.6% | [8] 46.7%

COc1ccc(N=Nc2c(N)nn3c(-c4ccc(F)cc4)ccnc23)cc1
inactive: [1] 61.1% | [2] 96.4% | [3] 56.2% | [4] 44.5% | [5] 55.4% | [6] 71.4% | [7] 108% | [8] 86.2% | [9] 44.2%

CCCCCCCOc1ccc(S(=O)(=O)Nc2ccc(C)c(F)c2C(=O)O)cc1
inactive: [1] 93.9% | [2] 103% | [3] 102% | [4] 100% | [5] 86.6% | [6] 95.5% | [7] 117% | [8] 97.1% | [9] 72.8%

Nc1cc2ccccc2c(=O)n1NC(=O)c1ccccc1
inactive: [1] 77.7% | [2] 120% | [3] 99.8% | [4] 94.8% | [5] 53.8% | [6] 96.5% | [7] 120% | [8] 97.7%
active: [9] -35.4%

CC[C@]12C=CCN3CC[C@@]4(c5ccc(OC)cc5N(C)[C@H]4[C@@](O)(C(=O)OC)[C@@H]1OC(=O)CCCC[P+](c1ccc(F)cc1)(c1ccc(F)cc1)c1ccc(F)cc1)[C@@H]32
inactive: [1] 12.8% | [4] 36.9% | [6] 23.4% | [7] 19.4% | [8] 16%
active: [2] -23.5% | [3] -16% | [5] 5.18% | [9] -74.6%

CC(C)(C)OC(=O)N1C/C(=C\c2ccc(F)cc2)C(=O)/C(=C/c2ccc(F)cc2)C1
inactive: [1] 14.4%
active: [2] -88.1% | [3] -82.6% | [4] -67.7% | [5] -66.5% | [6] -81.5% | [7] -98% | [8] -90.7% | [9] -82.3%

CCCCCCCCCCCCCCCCCC(=O)Nc1ccc(OC)cc1
inactive: [1] 108% | [2] 108% | [3] 115% | [4] 103% | [5] 93.3% | [6] 102% | [7] 122% | [8] 101% | [9] 99.8%

O=C(Nc1ccc(-c2ccc3c(c2)NC(=O)/C3=C\c2ccc[nH]2)cc1)Nc1ccc(Cl)c(C(F)(F)F)c1
inactive: [1] 16.5% | [4] 27.6% | [7] 48.4% | [8] 22.3%
active: [2] 5.89% | [3] 3.54% | [5] 3.21% | [6] 2.62% | [9] -18.4%

Cc1ccc(C(=O)Nc2cccc(C(=O)NC(=S)Nc3ccc(S(N)(=O)=O)cc3)c2)cc1
inactive: [1] 47.6% | [2] 51.4% | [3] 72.5% | [4] 116% | [5] 57.2% | [6] 71.6% | [7] 95.8% | [8] 76.9% | [9] 58.7%

CCN1CCN(Cc2ccc(C(=O)Nc3cccc(Nc4ccc5c(OC)cccc5n4)c3)cc2C(F)(F)F)CC1
active: [1] -71.4% | [2] -94% | [3] -94.9% | [4] 7.01% | [5] -89.1% | [6] -56.4% | [7] -94% | [8] -37.6% | [9] -94.7%

CS(=O)(=O)Nc1cncc(-c2ccc3ncnc(NCc4ccccc4)c3c2)c1
inactive: [3] 55.1% | [4] 38.9% | [6] 19.1% | [7] 45.9% | [8] 65.5%
active: [1] 3.96% | [2] 2.92% | [5] 9.82% | [9] -34%

Cc1ccc(C2CC(c3ccc(S(=O)(=O)NCCNc4nc(N(C)C)nc(N5CCOCC5)n4)cc3)=Nc3c(N)nc(N)nc3N2)cc1 (configuration not stated)
inactive: [1] 43.8% | [2] 35.2% | [3] 63.6% | [4] 81.2% | [5] 27.6% | [6] 38.7% | [7] 47.9% | [8] 47.9% | [9] 24.2%

O=C(CSc1nnc(-c2ccc(-c3nc4ccc(Cl)cc4[nH]3)cc2)o1)Nc1ccc(Cl)cc1
inactive: [1] 47.5% | [5] 19.1% | [7] 67% | [8] 18.8% | [9] 72.4%
active: [2] -9.75% | [3] 8.45% | [4] 4.33% | [6] 5.5%

COc1ccc2c(c1)C(Sc1ccc(Cl)cc1)c1c(nc(N)c(C#N)c1N)O2 (configuration not stated)
inactive: [1] 55% | [2] 12.4% | [3] 75.8% | [4] 58.1% | [5] 26.7% | [6] 48% | [7] 94.2% | [8] 47% | [9] 77.9%

CC(C)(C)c1cc(-c2cc(-c3ccccc3)[nH]c(=O)c2C#N)cc(C(C)(C)C)c1
inactive: [1] 36.4% | [3] 56.9% | [4] 66.1% | [5] 71.8% | [7] 59.8% | [8] 81.3% | [9] 37.8%
active: [2] -3.78% | [6] -35%

COc1cc(CNC(=O)C[C@H](C)CCC=C(C)C)ccc1OCc1cn(-c2ccc(Cl)cc2Cl)nn1
inactive: [1] 60.2% | [2] 83.7% | [3] 98.2% | [4] 89.3% | [5] 67.5% | [6] 53.1% | [7] 92.5% | [8] 93.1% | [9] 50.4%

COc1ccc2[nH]c(O)c(N=Nc3nc(-c4ccc(Br)cc4)cs3)c2c1
inactive: [2] 35% | [3] 50.3% | [7] 51.4% | [8] 55.6%
active: [1] -27.2% | [4] 4.99% | [5] -16.4% | [6] -63.1% | [9] -7.45%

CCCCCCCCc1ccc(C(=O)Nc2ccc(C)cc2C(=O)O)cc1
inactive: [1] 94% | [2] 104% | [3] 104% | [4] 103% | [5] 85.2% | [6] 75.5% | [7] 106% | [8] 50.3% | [9] 70.5%

Cc1ccc(C(=O)Nc2cc(-n3cnc(F)c3)cc(C(F)(F)F)c2)cc1C#Cc1cnc2cccnn12
inactive: [1] 76.1% | [2] 60.1% | [3] 46.4% | [4] 45.1% | [5] 38.8% | [6] 19% | [7] 70.6% | [8] 39.1% | [9] 81.7%

— PubChem BioAssay (NCI)
